Results filed as inconclusive are left out. Calls of active or inactive are those of the source. Rule for the calls, unless noted: active = hit-call score of the fitted dose curve at least 0.9, where 1 is the maximum; inactive = score below 0.9.

Experiment [1] in a line: ACEA_ER_80hr: ACEA Biosciences xCELLigence Real-Time Cell Analysis on Estrogen Receptor Agonism for Proliferation (AID 2282667; active = hit-call score of the fitted dose curve at least 0.9, where 1 is the maximum). As to conditions: T47D proliferation, impedance (xCELLigence), 80 h. Put shortly: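 T47D human breast cells were seeded on electrode plates, monitored overnight, then exposed continuously to compounds in eight-point 1:4 dilutions from 100 uM (max 0.5% DMSO). Impedance-based growth was read at 80 h, fitted upward relative to DMSO.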

Experiment [2] in a line: ATG_CRE_CIS: Attagene CIS-FACTORIAL HepG2 Assay for human cAMP Responsive Element (CRE) binding protein 3 (AID 2282926). The note with it: HepG2 CRE cis-reporter, Attagene multiplexed mRNA; actives raise or lower the signal. The gist of the method: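 Capillary electrophoresis of 6-FAM-labelled, HpaI-digested PCR products quantified reporter transcripts. These came from HepG2 transiently transfected with cis-element reporters and exposed to test chemicals for 24 hours, with DMSO defining baseline activity.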

In experiment [3] the target is CCAAT/enhancer-binding protein beta (Homo sapiens) (UniProt P17676). The experiment is described as follows: ATG_C_EBP_CIS: Attagene CIS-FACTORIAL HepG2 Assay for human CCAAT/Enhancer Binding Protein (C/EBP) beta (AID 2282927). The note with it: HepG2 Attagene cis-factorial transcription factor reporter; actives raise or lower the signal. Put shortly: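 HepG2 transiently transfected with multiplexed reporter units under cis-regulatory promoters reporting endogenous C/EBPb activity. After 24 h exposure, reporter mRNA assayed by RT-PCR, fluorescent labelling, HpaI digestion and capillary electrophoresis; bidirectional fitting versus DMSO.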
CCAAT/enhancer-binding protein beta (Homo sapiens), sequence (P17676 whole entry, looked up): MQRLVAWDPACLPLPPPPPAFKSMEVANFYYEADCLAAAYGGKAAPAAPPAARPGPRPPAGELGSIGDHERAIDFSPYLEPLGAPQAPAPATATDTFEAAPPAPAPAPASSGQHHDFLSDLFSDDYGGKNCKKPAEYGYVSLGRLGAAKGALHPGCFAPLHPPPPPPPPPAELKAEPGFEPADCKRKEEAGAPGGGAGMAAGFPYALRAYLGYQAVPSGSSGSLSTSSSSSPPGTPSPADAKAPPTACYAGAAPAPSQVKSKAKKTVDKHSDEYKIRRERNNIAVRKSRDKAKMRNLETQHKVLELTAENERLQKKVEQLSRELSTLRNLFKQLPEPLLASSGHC

Experiment [4] can be described thus: ATG_CMV_CIS: Attagene CIS-FACTORIAL HepG2 Assay for human CMV (Internal Marker) (AID 2282928).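 Note: endpoint acts as a background internal control marker rather than a target.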 The note with it: HepG2 CMV promoter reporter, transcription factor profiling; actives raise or lower the signal. Put shortly:
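Reporter transcripts from transfected HepG2 cells are isolated after 24 h of chemical dosing, reverse-transcribed and amplified. Fragments labeled with 6-FAM are cut with HpaI and quantified by capillary electrophoresis; DMSO defines baseline.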

Experiment [5] can be described thus: ATG_DR4_LXR_CIS: Attagene CIS-FACTORIAL HepG2 Assay for human Liver X Receptor (LXR), DR4 submotif (AID 2282929). As to conditions: HepG2 Attagene DR4 cis-reporter, mRNA transcription; actives raise or lower the signal. The gist of the method: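 HepG2 cells were transiently transfected with multiple cis-regulated reporter units and dosed for 24 hours. The DR4 reporter mRNA was quantified by RT-PCR, 6-FAM labelling and capillary electrophoresis. Bidirectional fits used DMSO as baseline.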

Experiment [6] concerns the target Aryl hydrocarbon receptor (Homo sapiens) (UniProt P35869). The experiment can be described thus: ATG_Ahr_CIS: Attagene CIS-FACTORIAL HepG2 Assay for human Aryl Hydrocarbon Receptor (Ahr) (AID 2282930). As to conditions: HepG2 AhR cis-factorial reporter transcription; actives raise or lower the signal. The gist of the method: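 HepG2 cells transiently transfected with cis-element-driven multiplexed reporter units; endogenous AhR activity read as reporter mRNA 24 h after dosing, via RT-PCR, 6-FAM labelling, HpaI digestion and capillary electrophoresis. Bidirectional fit relative to DMSO.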

Experiment [7] can be described thus: ATG_AP_1_CIS: Attagene CIS-FACTORIAL HepG2 Assay for human Activator Protein 1 (AP-1) (AID 2282931). As to conditions: HepG2 Attagene cis-factorial AP-1 reporter mRNA; actives raise or lower the signal. The gist of the method:
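HepG2 cells transiently transfected with cis-element-driven reporter transcription units, dosed for 24 hours. Reporter mRNA measured by RT-PCR, 6-FAM labelling, HpaI digestion and capillary electrophoresis. Bidirectional fitting against DMSO baseline.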

A short description of experiment [8]: ATG_AP_2_CIS: Attagene CIS-FACTORIAL HepG2 Assay for human Activator Protein 2 (AP-2) (AID 2282932). The note with it: HepG2 AP-2 cis-reporter, Attagene transcription factor profiling; actives raise or lower the signal. Put shortly: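 Read-out: fluorescent reporter mRNA via RT-PCR and capillary electrophoresis, 24 h post-dose in transiently transfected HepG2. Endogenous factors drive cis-promoter reporters; gain or loss of signal fitted bidirectionally against DMSO.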

The nature of experiment [9]: ATG_BRE_CIS: Attagene CIS-FACTORIAL HepG2 Assay for human Bone Morphogenetic Protein (BMP) Response Element (BRE) (AID 2282933). As to conditions: HepG2 BMP response element reporter, Attagene transcription factor profiling; actives raise or lower the signal. Put shortly: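 Multiplexed cis-reporter assay, HepG2, 24 h exposure. mRNA from reporter units quantified via RT-PCR/CE; DMSO baseline; bidirectional curve fit.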

Experiment [10] has as its target Retinoic acid receptor alpha (Homo sapiens) (UniProt P10276). The experiment is described as follows: ATG_DR5_RAR_CIS: Attagene CIS-FACTORIAL HepG2 Assay for human Retinoic Acid Receptor Alpha (RARE), DR5 submotif (AID 2282934). As to conditions: HepG2 Attagene cis-factorial RARE DR5 reporter, mRNA; actives raise or lower the signal. Put shortly: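 HepG2 cells transiently transfected with multiplexed reporter units; DR5 cis-element drives reporter through endogenous transcription factors. After 24 h dosing, reporter mRNA quantified by RT-PCR, fluorescent labeling, HpaI digestion and capillary electrophoresis; bidirectional fitting versus DMSO.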

In experiment [11] the target is Transcription factor E2F1 (Homo sapiens) (UniProt Q01094). The experiment can be described thus: ATG_E2F_CIS: Attagene CIS-FACTORIAL HepG2 Assay for human E2F Transcription Factor 1 (AID 2282935). As to conditions: HepG2 Attagene cis-reporter, E2F reporter RNA transcripts; actives raise or lower the signal. Put shortly:
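Transient MRTU transfection of HepG2; 24 h compound exposure; RNA → oligo(dT) RT → PCR → FAM label → HpaI cut → CE fluorescence. Gain/loss of signal fit against DMSO.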

Experiment [12] is described as follows: ATG_E_Box_CIS: Attagene CIS-FACTORIAL HepG2 Assay for human Enhancer Box (E-box) (AID 2282936). The note with it: HepG2 E-box cis-reporter transcription, actives raise or lower the signal. The gist of the method:
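Transiently transfected HepG2, endogenous TF-driven reporters, 24 h dosing. Readout: RT-PCR plus capillary electrophoresis of fluorescent reporter fragments. Gain or loss of signal fitted bidirectionally against DMSO baseline.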

The nature of experiment [13]: ATG_M_61_CIS: Attagene CIS-FACTORIAL HepG2 Assay for M61 Transcription Factor (Internal Marker) (AID 2282937). As to conditions: HepG2 Attagene CIS-FACTORIAL M61 internal marker reporter; actives raise or lower the signal. Put shortly:
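HepG2 cells transiently transfected with multiplexed cis-promoter reporter units reporting endogenous transcription factor activity, measured 24 h after dosing. Reporter mRNA quantified by RT-PCR and capillary electrophoresis; bidirectional fit against DMSO baseline.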

Experiment [14] is described as follows: ATG_EGR_CIS: Attagene CIS-FACTORIAL HepG2 Assay for human Early Growth Response 1 (EGR1) (AID 2282938). The note with it: HepG2 Attagene CIS-FACTORIAL EGR reporter mRNA; actives raise or lower the signal. The gist of the method:
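HepG2 cells transiently transfected with cis-element-driven multiplexed reporter units, dosed for 24 h. EGR1-element reporter mRNA quantified by RT-PCR, 6-FAM labelling, HpaI digestion and capillary electrophoresis; bidirectional fit versus DMSO.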

Experiment [15] in a line: ATG_ERE_CIS: Attagene CIS-FACTORIAL HepG2 Assay for Estrogen Response Element (ERE) (AID 2282940). As to conditions: HepG2 ERE cis-reporter, Attagene RNA transcript; actives raise or lower the signal. Put shortly: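 Fluorescence of capillary-separated, FAM-labelled reporter cDNA fragments indicates reporter mRNA levels in HepG2 cells exposed to chemicals for 24 h. Transient transfection with cis-regulated units; data fitted in both directions against DMSO.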

In experiment [16] the target is Hepatocyte nuclear factor 3-beta (Homo sapiens) (UniProt Q9Y261). The experiment is described as follows: ATG_FoxA2_CIS: Attagene CIS-FACTORIAL HepG2 Assay for human Forkhead box A2 (FOXA2) (AID 2282942). The note with it: HepG2 cis-reporter transcription factor activity, 24 h; actives raise or lower the signal. The gist of the method:
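HepG2 transiently transfected with a multiplexed cis-promoter reporter library read endogenous FOXA2 activity. After 24 h compound exposure, reporter mRNA was quantified by RT-PCR, HpaI digestion and capillary electrophoresis. Bidirectional fit against DMSO.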

Experiment [17] can be described thus: ATG_FoxO_CIS: Attagene CIS-FACTORIAL HepG2 Assay for human Forkhead box O (FoxO) (AID 2282943). As to conditions: HepG2 Attagene cis-reporter, FoxO element, mRNA; actives raise or lower the signal. Put shortly:
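HepG2 cells transiently transfected with cis-element-driven reporter units report endogenous FoxO activity. After 24 h chemical exposure, reporter mRNA quantified by RT-PCR, fluorescent labeling, HpaI digestion and capillary electrophoresis; bidirectional fit versus DMSO.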

A short description of experiment [18]: ATG_GATA_CIS: Attagene CIS-FACTORIAL HepG2 Assay for human GATA Binding Protein (AID 2282944). As to conditions: HepG2 GATA cis-element reporter, Attagene multiplex mRNA; actives raise or lower the signal. Put shortly: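 After transfecting HepG2 cells with multiple cis-regulated reporter units, chemicals are dosed for 24 h; isolated RNA undergoes RT-PCR and fluorescent labeling before capillary electrophoresis, with activity expressed against DMSO.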

A short description of experiment [19]: ATG_M_19_CIS: Attagene CIS-FACTORIAL HepG2 Assay for M19 Transcription Factor (Internal Marker) (AID 2282939). The note with it: HepG2 Attagene CIS-FACTORIAL M19 internal marker reporter; actives raise or lower the signal. Put shortly: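 Signals come from fluorescence of labelled reporter-specific PCR fragments resolved by capillary electrophoresis, following 24 h treatment of HepG2 cells transfected with cis-promoter reporter units; activity was fitted in both directions relative to DMSO.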

A short description of experiment [20]: ATG_Ets_CIS: Attagene CIS-FACTORIAL HepG2 Assay for human Erythroblast Transformation Specific (ETS) (AID 2282941). As to conditions: HepG2 ETS cis-reporter transcription, actives raise or lower the signal. Put shortly:
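Bidirectional fit versus DMSO of reporter mRNA signal, detected by RT-PCR and capillary electrophoresis in HepG2 cells transiently transfected with cis-element reporters and dosed 24 h.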

Hepatocyte nuclear factor 3-beta (Homo sapiens), sequence (Q9Y261 whole entry, looked up): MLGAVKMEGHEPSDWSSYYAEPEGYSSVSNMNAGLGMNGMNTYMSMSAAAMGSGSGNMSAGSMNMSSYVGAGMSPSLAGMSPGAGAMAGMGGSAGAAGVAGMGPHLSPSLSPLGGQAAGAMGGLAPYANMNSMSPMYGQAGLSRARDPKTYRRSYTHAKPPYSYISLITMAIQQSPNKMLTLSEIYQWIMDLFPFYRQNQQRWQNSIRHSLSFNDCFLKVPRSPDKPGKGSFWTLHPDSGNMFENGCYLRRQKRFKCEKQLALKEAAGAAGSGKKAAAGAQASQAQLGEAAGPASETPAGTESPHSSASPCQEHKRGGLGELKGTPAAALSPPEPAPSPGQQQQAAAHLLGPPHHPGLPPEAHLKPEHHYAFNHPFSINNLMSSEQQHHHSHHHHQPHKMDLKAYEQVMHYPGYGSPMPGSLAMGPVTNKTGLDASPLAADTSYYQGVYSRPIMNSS
Retinoic acid receptor alpha (Homo sapiens), sequence (P10276 whole entry, looked up): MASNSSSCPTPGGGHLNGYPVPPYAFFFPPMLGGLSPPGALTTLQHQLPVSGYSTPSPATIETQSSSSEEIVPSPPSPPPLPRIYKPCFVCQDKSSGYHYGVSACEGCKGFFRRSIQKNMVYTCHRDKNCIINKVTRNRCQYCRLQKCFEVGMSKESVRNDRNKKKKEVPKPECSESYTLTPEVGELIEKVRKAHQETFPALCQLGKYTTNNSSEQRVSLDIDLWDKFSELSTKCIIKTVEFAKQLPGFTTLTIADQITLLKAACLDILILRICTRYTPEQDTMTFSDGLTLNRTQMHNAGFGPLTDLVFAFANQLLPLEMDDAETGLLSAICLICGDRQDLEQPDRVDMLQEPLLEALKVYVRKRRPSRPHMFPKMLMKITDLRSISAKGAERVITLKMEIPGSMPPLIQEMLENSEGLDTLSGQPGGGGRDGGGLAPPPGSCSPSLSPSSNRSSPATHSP
Aryl hydrocarbon receptor (Homo sapiens), sequence (P35869 whole entry, looked up): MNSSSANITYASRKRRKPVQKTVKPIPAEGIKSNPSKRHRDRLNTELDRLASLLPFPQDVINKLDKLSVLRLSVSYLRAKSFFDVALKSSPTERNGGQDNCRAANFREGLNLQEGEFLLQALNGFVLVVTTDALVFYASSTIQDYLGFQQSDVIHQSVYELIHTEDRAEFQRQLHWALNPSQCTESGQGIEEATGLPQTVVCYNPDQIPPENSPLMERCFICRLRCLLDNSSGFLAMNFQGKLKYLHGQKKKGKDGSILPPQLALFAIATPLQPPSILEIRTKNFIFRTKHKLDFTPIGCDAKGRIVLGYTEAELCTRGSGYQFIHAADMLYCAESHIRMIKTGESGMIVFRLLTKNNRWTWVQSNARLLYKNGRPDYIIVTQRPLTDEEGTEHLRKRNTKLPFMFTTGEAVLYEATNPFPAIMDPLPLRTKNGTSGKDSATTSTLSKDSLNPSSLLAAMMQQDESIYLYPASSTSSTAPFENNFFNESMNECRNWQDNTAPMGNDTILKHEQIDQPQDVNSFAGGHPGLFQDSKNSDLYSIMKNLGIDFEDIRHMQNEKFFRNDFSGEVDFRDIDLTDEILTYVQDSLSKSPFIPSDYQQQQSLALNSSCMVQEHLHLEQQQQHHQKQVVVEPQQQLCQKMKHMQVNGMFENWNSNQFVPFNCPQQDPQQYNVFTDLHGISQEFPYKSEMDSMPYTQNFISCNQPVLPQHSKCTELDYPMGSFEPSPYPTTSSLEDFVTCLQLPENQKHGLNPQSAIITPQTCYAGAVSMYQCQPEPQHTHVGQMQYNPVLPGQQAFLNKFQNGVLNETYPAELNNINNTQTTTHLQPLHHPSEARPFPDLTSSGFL
Transcription factor E2F1 (Homo sapiens), sequence (Q01094 whole entry, looked up): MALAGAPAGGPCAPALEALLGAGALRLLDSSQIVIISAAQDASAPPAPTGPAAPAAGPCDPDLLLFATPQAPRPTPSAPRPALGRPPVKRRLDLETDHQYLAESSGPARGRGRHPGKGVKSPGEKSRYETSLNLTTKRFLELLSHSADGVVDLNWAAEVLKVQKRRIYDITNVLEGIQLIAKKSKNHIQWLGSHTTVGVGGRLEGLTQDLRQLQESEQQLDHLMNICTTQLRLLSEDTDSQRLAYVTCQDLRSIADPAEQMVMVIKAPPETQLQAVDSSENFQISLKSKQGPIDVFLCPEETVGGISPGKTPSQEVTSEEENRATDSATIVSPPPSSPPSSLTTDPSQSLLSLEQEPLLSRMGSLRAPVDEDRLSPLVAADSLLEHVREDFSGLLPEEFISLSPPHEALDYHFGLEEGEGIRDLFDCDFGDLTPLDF

In the case of `Nc1cc([N+](=O)[O-])cc(Cl)c1O`, the result in experiment [1], in [2], in [3], in [4], in experiment [5] and in [6] was inactive. In addition, the compound was classed as inactive in experiment [7], in [8], in [9], in experiment [10], in [11] and in experiment [12]. Further, the compound was called inactive in experiment [13], in [14], in experiment [15], in [16], in [17] and in experiment [18].

For the compound `O=C(c1ccccc1)c1ccc(Cl)cc1`, the call in experiment [1], in experiment [2], in experiment [3], in experiment [4], in experiment [5] and in experiment [6] was inactive. Also, the compound was called inactive in experiment [7], in experiment [8], in experiment [9], in experiment [10], in experiment [11] and in [12]. The outcome in experiment [13], in experiment [14], in experiment [19], in experiment [20], in experiment [16] and in [17] was inactive. In experiment [18], the compound was called inactive. Further, the concentration at half-maximal activity (AC50) (usually the concentration at which the activity in the assay is half-maximal) in experiment [15] was 44.4 µM (active).

`FC(F)(F)C(F)(F)C(F)(F)C(F)(F)C(F)(F)C(F)(F)CC[Si](Cl)(Cl)Cl`: the compound was classed as inactive in [1], in experiment [2], in experiment [3], in experiment [4], in [5] and in experiment [6]. Further, the outcome in experiment [7], in experiment [9], in experiment [10], in experiment [11], in experiment [12] and in experiment [13] was inactive. For the same compound, the call in [14], in experiment [19], in experiment [15], in [20], in experiment [16] and in [17] was inactive. Further, the compound was classed as inactive in [18].

(Values after PubChem BioAssay (EPA / NIEHS).)
